HCMV antiviral = inhibitors of human cytomegalovirus. actives 4.5% (n = 410,000). activity change, negative = inhibition, % at 57.5 µM. HFF cells, HCMV-luciferase reporter, 72 h; active compounds read low. AID 1259415; in the data active means activity change below about -60%; inconclusive means no clear call, values can overlap the other calls; inactive means above about -39%; further: on the % scale 0 is the no-effect control and ±100 the full control effect
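Compounds were evaluated in HFFs infected with an HCMV luciferase reporter virus (MOI 1 PFU/cell). Luciferase in lysates collected 72 h post infection served as the replication measure.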
Pf growth 48h = inhibits P. falciparum growth in the first generation, 48 h. P. falciparum luciferase growth in erythrocytes, 48 h. Potency, µM (series often up to 28.7 µM), inactives show top-dose activity change, negative = inhibition, hits mostly inhibitors. actives 5.9% (n = 310,000). AID 504832; further: potency means the concentration at half of the fitted maximal effect; on the % scale 0 is the no-effect control and ±100 the full control effect
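First compound was added to culture medium, then infected red cells at 0.1% parasitemia and 2% hematocrit (final). After incubation at 37 C under 5% CO2, luciferase detection reagent was dispensed and light output recorded.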
Shiga inhibitor = inhibitors of Shiga toxin in Vero cells; inhibition, % at 38.7 µM; AID 2315; Vero cells, Shiga toxin protein synthesis inhibition reporter; actives 9.2% (n = 290,000); in the data active means inhibition mostly above about 28%, no sharp cut-off; inactive means mostly below about 43%; further: 0% is about no effect
CHX counter = affects cycloheximide protein synthesis inhibition readout, counter-screen. cell reporter, cycloheximide protein synthesis inhibition counterscreen. max response, %. actives 12% (n = 300,000). AID 2314; in the data active means max response mostly above about 13%, no sharp cut-off; inactive means mostly below about 14%; further: read at 38.3 µM for the half of the compounds with a filed dose; 0% is about no effect
Pf growth 96h = P. falciparum growth inhibition at 96 hour, primary screen for plastid delayed-death inhibitors | P. falciparum luciferase reporter growth, 96 h | Potency, µM (doses to about 28.7 µM), for the others: at the top dose activity change, negative = inhibition, usual class: inhibitors | actives 6.9% (n = 320,000) | AID 504834; further: potency means the concentration at half of the fitted maximal effect; on the % scale 0 is the no-effect control and ±100 the full control effect
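Parasite growth measured via integrated firefly luciferase reporter in P. falciparum. Infected erythrocytes at 2% hematocrit, 0.05% parasitemia final were treated 96 hours at 37 C under 5% CO2, and luminescence was read.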
Starred values were filed as active, the others as inactive; i = inactive; u = inconclusive; x = not tested or not shown. In the library only some 20% were active in any assay of this set; here they are far more common. Unless noted, the call rests on the fitted dose curve; in most records, active means well fitted inhibition curve with a large enough effect; inconclusive means small, poorly fitted or top-dose-only effect, or another doubt; inactive means no such curve, though single readings can be large or run the other way.

SMILES	HCMV antiviral	Pf growth 48h	Shiga inhibitor	CHX counter	Pf growth 96h
COc1cccc(CN(C)Cc2c(O)ccc3ccccc23)c1	-26	u	24*	26	-1%
Cc1cc(C)c(NC(=O)Cn2c(=O)n(CCC(=O)NCc3ccc4c(c3)OCO4)c(=O)c3ccccc32)c(C)c1	5	x	x	x	x
CCN(CC)C1=NC(=[N+](CC)CC)c2ccccc21	-103*	0.74µM*	-5	-3	0.29µM*
COc1ccc(-c2coc3cc(OC4OC(CO)C(O)C(O)C4O)cc(O)c3c2=O)cc1 (stereo not drawn)	63	107%	x	x	224%
Cc1cccc(N2CCN(C(=O)Cn3c(-c4cccs4)cc4ccccc43)CC2)c1C	-8	x	x	x	x
CN1CCC(N(C)c2nc(-c3ccc([N+](=O)[O-])cc3)nc3ccccc23)CC1	29	u	-12	-4	1.5µM*
O=C(Nc1ccc(C(=O)N2CCN(c3ccncc3)CC2)cc1)c1ccc(Br)o1	-30	x	x	x	x
O=C(COC(=O)c1sc2ccccc2c1Cl)NC1CCCCC1	-13	16%	13	20*	43%
O=C1c2ccccc2C(=O)c2c1cccc2N(CCO)CCO	38	26%	15	13	17%
COC(=O)c1ccccc1NC(=O)NCc1ccc2c(c1)CCN2C(=O)c1ccccc1	-23	x	x	x	x
Clc1ccc2nc(C3CCCCC3)c(CC3CCCCC3)n2c1	-7	x	x	x	x
NC(=O)CSc1nc2ccc(NC(=O)COc3ccccc3)cc2s1	26	x	x	x	x
COc1ccc(CC(=O)NNc2ncnc3c2cnn3-c2ccccc2)cc1	-7	16%	17	-3	45%
N#Cc1cccc(NC(=O)CCNS(=O)(=O)c2ccc3[nH]c(=O)oc3c2)c1	x	14%	-14	-1	u
COc1cc(Nc2c3c(nc4ccccc24)CCC3)cc(OC)c1OC	-75*	12µM*	-8	-2	5%
Cc1ccccc1NC(=O)c1cccc(C(F)(F)F)c1	-8	-2%	-6	-2	45%
COc1ccc(S(=O)(=O)N2CCCCC2)cc1NC(=O)CSc1nnc(C2CC2)n1C	-9	-18%	x	x	u
COc1cccc(N2C(C(C)=O)=NN(c3ccccc3)C2c2ccc(N3CCOCC3)cc2)c1 (stereo not drawn)	-28	13µM*	69*	64*	u
CCOC(=O)C1(CCc2ccccc2)CCN(Cc2ccc(NC(C)=O)cc2)CC1	57	u	-5	-3	4.1µM*
Cc1ccc(C(=O)NC2CCCC2)s1	24	28%	53	11*	157%
CCOC(=O)N1CCC(Nc2c(Nc3cccc(CC)c3)c(=O)c2=O)CC1	-9	10µM*	-20	4	u
Cn1nc(CSc2ccccc2)c(C=O)c1Cl	-36	19%	56	41*	29%
COc1ccc(NCC(=O)N/N=C(\C)c2cc3ccccc3o2)cc1	0	39%	20	16*	21%
COc1cc(NC(=O)CNc2ccc(Cl)c(S(=O)(=O)N3CCOCC3)c2)cc(OC)c1	-17	5.2µM*	x	x	u
CCOC(=O)c1cccn1C1C(=O)N(Cc2ccc(C(C)C)cc2)c2ccc(Cl)cc21 (stereo not drawn)	-12	x	x	x	x
SMILES	HCMV antiviral	Pf growth 48h	Shiga inhibitor	CHX counter	Pf growth 96h
CC[C@H](C)[C@H](NC(=O)[C@H](Cc1ccc(O)cc1)NC(=O)[C@H](Cc1cnc[nH]1)NC(=O)[C@H](CCCNC(=N)N)NC(=O)[C@H](CC(C)C)NC(=O)[C@H](C)NC(=O)[C@H](CO)NC(=O)[C@H](Cc1ccc(O)cc1)NC(=O)[C@H](Cc1ccc(O)cc1)NC(=O)[C@H](CCCNC(=N)N)NC(=O)[C@H](C)NC(=O)[C@H](CC(C)C)NC(=O)[C@H](CC(=O)O)NC(=O)[C@H](CCC(=O)O)NC(=O)[C@H](C)NC(=O)[C@@H]1CCCN1C(=O)[C@H](C)NC(=O)[C@H](CC(=O)O)NC(=O)[C@H](CCC(=O)O)NC(=O)CNC(=O)[C@@H]1CCCN1C(=O)[C@H](CC(N)=O)NC(=O)[C@H](CC(=O)O)NC(=O)[C@@H]1CCCN1C(=O)[C@H](CCCCN)NC(=O)[C@H](CO)NC(=O)[C@@H]1CCCN1C(=O)[C@@H](N)Cc1ccc(O)cc1)C(=O)N[C@@H](CC(N)=O)C(=O)N[C@@H](CC(C)C)C(=O)N[C@@H](CC(C)C)C(=O)N[C@H](C(=O)N[C@@H](CCCNC(=N)N)C(=O)N1CCC[C@H]1C(=O)N[C@@H](CCCNC(=N)N)C(=O)N[C@@H](Cc1ccc(O)cc1)C(N)=O)[C@@H](C)O	x	x	14	41	x
O=C(Nc1nc2ccccc2[nH]1)c1ccccc1F	-79*	u	-23	-9	10µM*
CC(=O)NC(CC(=O)NCCCn1ccc2ccccc21)c1ccccc1 (stereo not drawn)	-10	-3%	-3	2	9%
Cc1cc(N/N=C/c2ccc(F)cc2)nc(NCc2ccccc2)n1	5	0.41µM*	46*	22*	u
CCN(CC)S(=O)(=O)c1ccc(C(C)NCC(=O)Nc2ccccc2C(=O)NC2CC2)cc1 (stereo not drawn)	-25	10µM*	x	x	u
Cc1ccc(N(CC(=O)NCCc2ccccc2)C(=O)c2csnn2)cc1	-88*	u	16	-1	u
Cc1ccccc1CN1C(=O)C2(c3ccccc31)N(c1ccccc1)C(=O)CS2(=O)=O (stereo not drawn)	19	x	x	x	x
Cc1cc(N/N=C/c2ccc(Cl)cc2Cl)nc(NCc2ccccc2)n1	-25	0.33µM*	-8	-2	u
O=C(/C=C/c1cccnc1)c1cc(F)ccc1O	-28	-2%	-6	-3	u
CC(=O)c1c(C)[nH]c(C(=O)Nc2ccccc2Cl)c1C	81	58%	46*	19	51%
Cc1ccc(-c2nc3ccc([N+](=O)[O-])cc3[nH]2)cc1	22	129%	124*	16*	3%
O=C(NCc1ccco1)C(c1ccccc1)N(C(=O)Cc1cccs1)c1ccccc1F (stereo not drawn)	-33	-16%	19	23	u
CCn1c(C(=O)N2CCCC(C(=O)N3CCN(c4cc(C)ccc4C)CC3)C2)cc2sccc21 (stereo not drawn)	-24	x	x	x	x
COc1ccc(C(=O)O/N=C(\N)Cc2ccc(Cl)cc2)cc1OC	u	7.4µM*	23	10	10µM*
COc1ccc(Cl)cc1C(=O)Nc1nc2ccccc2[nH]1	1	-48%	4	-1	-42%
COC(=O)c1c(-c2ccc(SC)cc2)sc2ccccc12	3	u	x	x	5.9µM*
C=CCn1c(C)cc(C(=O)CN2C(=O)c3ccccc3S2(=O)=O)c1C	x	u	x	x	-35%
COc1ccccc1CNC(=O)Nc1nc(C(N)Cc2ccc(Cl)cc2)cs1 (stereo not drawn)	39	x	x	x	x
O=[N+]([O-])c1ccc(N/N=C/c2cccc(O)c2)cc1	122	88%	113*	53*	u
CCOc1ccc(NC(=O)CSc2nccn2C)cc1	18	166%	48*	42*	179%
COc1ccc(-c2csc(Nc3ncccc3C)n2)cc1OC	45	26%	139*	34*	u
COc1ccc(-c2nnc(SC(C)C(=O)Nc3cccc(Cl)c3)o2)cc1 (stereo not drawn)	129	181%	66*	25	16%
CCN(C(=O)CSc1nnc(-c2cccc(F)c2)n1N)c1c(N)n(Cc2ccccc2)c(=O)[nH]c1=O	-28	x	x	x	x
CCn1c(C)nc2cc(C(=O)n3cc(C(=O)c4cc(F)ccc4O)cn3)ccc21	x	28%	21	6	0.83µM*
O=C(Nc1nc(-c2cc3ccccc3oc2=O)cs1)c1ccco1	-63*	27%	20	12	41%
CC(C)NC(=O)/C(=C/c1cn(-c2ccccc2)nc1-c1cccc([N+](=O)[O-])c1)NC(=O)c1ccccc1	-3	10%	-15	-7	-19%
Cc1cc(NC(=O)c2ccoc2C)ccc1Br	-37	67%	x	x	381%
Cc1oc(C)c(C(=O)Nc2ccccc2)c1C	x	x	14	48	x
Cc1cc(C(=O)NNC(=O)c2ccc(C(F)(F)F)cc2)no1	7	10%	1	-1	26%

Screens deposited in PubChem BioAssay by National Center for Advancing Translational Sciences (NCATS).
